In the library only some 12% were active in any assay of this set; here they are far more common.
JMJD2A Tudor – inhibitors of human JMJD2A Tudor domain; O75164; AlphaScreen JMJD2A-Tudor / H3K4me3 peptide binding; Potency, µM (series often up to 114 µM), inactives show at the highest dose activity change, negative = inhibition, most hits filed as inhibitors; actives 4.4% (n = 390,000); note: % is set by controls: 0 for no effect and ±100 for the full control effect; nearly all actives have a fitted effect of over 50% in size
HP1b binding inh – HP1-beta chromodomain-methylated histone interaction inhibition. P83916. actives 0.56% (n = 390,000). Potency, µM (series often up to 114 µM), for the others: top-dose activity change, negative = inhibition, usual class: inhibitors. AlphaScreen HP1-beta / biotin-H3K9me3 peptide binding; note: nearly all actives have a fitted effect of over 70% in size
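HP1-beta protein (50 nM final) preincubated 30 min at room temperature with biotinylated H3(1-18)K9me3 peptide (50 nM) in PBS pH 7.4, 0.01% Tween-20, then compound added for 30 min. AlphaScreen streptavidin donor/nickel chelate acceptor beads (10 ug/mL final), 30 min dark, luminescence read.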
G9a inh – blocks human histone lysine methyltransferase G9a; Q96KQ7; G9a H3K9 monomethylation, AlphaScreen, 2 h; Potency, µM (top dose mostly 102 µM), inactives show at the highest dose activity, negative = inhibition, actives largely listed as inhibitors; actives 8.8% (n = 350,000); note: % is set by controls: 0 for no effect and ±100 for the full control effect; nearly all actives have a fitted effect of over 75% in size
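Compounds were preincubated with 20 nM G9a for 15 min, after which biotinylated H3K9 peptide (500 nM) and SAM (20 uM) started a 2 h room-temperature reaction. Monomethylated product was quantified by antibody-based AlphaScreen chemiluminescence.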
BAZ2B block – blocks human BAZ2B. actives 4.4% (n = 360,000). AID 504333. AlphaScreen BAZ2B-H3K14Ac peptide displacement. Potency, µM (highest dose often 114 µM), inactives show top-dose activity change, negative = inhibition, most hits filed as inhibitors; note: % is set by controls: 0 for no effect and ±100 for the full control effect; nearly all actives have a fitted effect of over 60% in size
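Protein-peptide AlphaScreen: BAZ2B 50 nM, b-H3K14Ac 50 nM, 1x PBS pH 7.4 + 0.01% Tween-20. Preincubation 30 min RT; cpd 30 min RT (top 110 uM); beads 20 min RT, light-protected.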
Sfp PPTase inh – Sfp phosphopantetheinyl transferase inhibition; Q9F4F7; Biochemical Sfp PPTase activity, qHTS; Potency, µM, for the others: largest response in the series, negative = inhibition, hits mostly inhibitors; actives 3.5% (n = 310,000);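 note: the enzyme is Sfp with the accession as filed and its product quenches rhodamine fluorescence; 0% = enzyme reaction without inhibitor and -100% = no enzyme wells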
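Step 1, compound plus 15 nM Sfp-PPTase, 15 min, room temperature. Step 2, add rhodamine-CoA (5 uM) and BHQ-2-YbbR (12.5 uM). Step 3, read 525/598 nm fluorescence at 0 and 30 min.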
L3MBTL1 inh – L3MBTL1 (human) inhibition; AlphaScreen L3MBTL1–H3K9me1 peptide binding; AID 485360; actives 0.66% (n = 230,000); Potency, µM (top dose mostly 57.1 µM), inactives show at the top dose activity, negative = inhibition, most hits filed as inhibitors; note: % is set by controls: 0 for no effect and ±100 for the full control effect; nearly all actives have a fitted effect of over 60% in size
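L3MBTL1 (50 nM) pre-complexed 30 min with biotinylated H3(1-15)K9me1 peptide (75 nM), then compounds added for 30 min at room temperature; AlphaScreen streptavidin donor/nickel chelate acceptor beads (10 ug/mL final) read after 30 min dark incubation.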
Numbers without * were called inactive; ? = inconclusive; / = not tested or not shown; [ ] = another dose, or the depositor's remark. Calls come from the whole dose curve; as a rule, active = well fitted curve in the direction sought with a large enough effect; inconclusive = small, poorly fitted or top-dose-only effect, or another doubt; inactive = no such curve, though single readings can be large; an effect the other way counts as inactive or inconclusive. Potency is the fitted concentration of half-maximal effect.

SMILES	JMJD2A Tudor	HP1b binding inh	G9a inh	BAZ2B block	Sfp PPTase inh	L3MBTL1 inh
COc1cnn(-c2ccccc2)c(=O)c1SCc1ccc(Cl)cc1Cl	29%	126%	33%[12.7 µM]	13%	?	12%
CCC(CC)N1CCN(C(=O)c2cc(OC)c(OC)c(OC)c2)CC1	50µM*	?	/	?	?	-3%
Cc1cc(C)n(C(=O)CSc2nc3ccccc3o2)n1	-9%	31%	79µM*	17%	2%	-1%
CC1(c2ccccc2)C(C#N)C(=O)NC(=O)C1C#N (stereo unspecified)	-10%	28%[57 µM]	/	/	/	/
COC(=O)c1c(NC(=O)c2ccc(Br)o2)sc(C)c1C	2%	-6%	50µM*	11%	-15%	-5%
Cc1nc2cccnc2n1C1CCN(S(C)(=O)=O)CC1	-13%	19%	8%[59 µM]	1%	/	/
CC1(C)Cc2c(C#N)c(NC3CCCCC3)nc(-c3ccco3)c2CO1	/	/	11µM*	5%	3.5µM*	6%
O=C(CSC1=NCCS1)c1ccc(Cl)cc1	-4%	46%	-47%	/	?	1%
CCOC(=O)C1(Cc2cccc(F)c2)CCN(C2CCOCC2)CC1	-13%	29%	5%	0%	-2%	-5%
CC(Sc1nc(-c2ccccc2)cc(C(F)(F)F)n1)C(=O)Nc1sc2c(c1C(N)=O)CCC2 (stereo unspecified)	-20%[57.1 µM]	44%	?	-34%	?	6%
O=C1c2ccccc2C(=O)c2c(NCCc3ccc(O)cc3)ccc(NCCc3ccc(O)cc3)c21	/	/	1.8µM*	/	/	/
Cc1ccc2cccc(S(=O)(=O)Nc3ccc4c(c3)OCO4)c2n1	?	20%	?	50µM*	-4%	15%[11.4 µM]
CC1(C)CC(=O)C(C(c2cccnc2)C2C(=O)CC(C)(C)CC2=O)C(=O)C1	-32%	32%	50µM*	-1%	1%	/
O=C(COc1ccccc1[N+](=O)[O-])Nc1ccc2c(c1)CCC2	-10%	47%	17%[12.7 µM]	-20%	/	-8%
COc1ccc(-c2cnc(SCC(=O)Nc3cc(C)on3)n2Cc2ccco2)cc1	50µM*	?	?	45µM*	8%	-20%
CN(C)/N=C/c1ccc(Sc2ccccc2[N+](=O)[O-])o1	40µM*	35µM*	25µM*	20µM*	-3%	?
NC(=O)c1ccccc1OCC(=O)NS(=O)(=O)c1ccccc1	-4%	15%	1%[59 µM]	8%	29%	11%
CC(=O)Nc1ccc(C(=O)COC(=O)c2cc(C)oc2C)c(F)c1	-31%	24%	/	/	/	1%
CNC(=O)/C=C1\NC(C)(C)Cc2ccccc21	-5%	27%	-20%[12.7 µM]	-30%	50µM*	/
COc1ccc(NS(=O)(=O)c2ccc(/C=C/C(=O)O)cc2)cc1S(=O)(=O)N1CCOCC1	11%	34%	?	-10%	2%	-5%
CCOC(=O)/C(C#N)=C\c1ccc(N2CCN(C/C=C/c3ccccc3)CC2)cc1	14%	75%	81%[59 µM]	6%	16%	14%
COCC(=O)Nc1ccc(N2CCCC2)c(S(=O)(=O)Nc2ccccc2OC)c1	-19%	36%	19%[2.33 µM]	-2%	/	-4%
CC(=O)c1ccc(NC(=O)c2ccccc2Sc2ncnc3sc(C)c(C)c23)cc1	-21%	20%	32µM*	-36%	-3%	-2%
O=C(O)CSCC(=O)N(c1ccccc1)c1ccccc1	-5%	49%	0%	-4%	18%	-2%
Cc1cc(/C=N/n2cnnc2)c(C)n1-c1ccc(OCc2ccc(F)cc2)cc1	56µM*	?	?	?	-28%	-16%
SMILES	JMJD2A Tudor	HP1b binding inh	G9a inh	BAZ2B block	Sfp PPTase inh	L3MBTL1 inh
O=C(N/N=C/c1ccccn1)c1ccc([N+](=O)[O-])cc1	-17%	29%	-32%	-38%	-10%	-18%
CCOc1cc(/C=C\[N+](=O)[O-])ccc1OCC(=O)Nc1ccccc1C	-11%	41%	?	11%	2µM*	0%
Cc1cccc(N2CCN(S(=O)(=O)c3csc(C(N)=O)c3)CC2)c1C	-32%	-3%	?	-25%	/	/
CC(C)c1nn2c(=O)cc(COC(=O)CNC(=O)c3ccccc3)nc2s1	-10%	-1%	28%[59 µM]	-11%	/	/
COc1ccc(OCC(O)CNC(=O)c2c(-c3ccccc3)noc2C)cc1 (stereo unspecified)	-14%	44%	/	0%	0%	9%
Cc1nc(-c2ccccc2)c(-c2ccncc2)o1	/	/	/	/	11%	/
Cc1ccc(S(=O)(=O)N(CC(=O)N/N=C/c2ccco2)Cc2ccccc2)cc1	?	4%	-9%[12.7 µM]	-31%	-2%	-8%
CCn1c(C(=O)N2CCC(C(=O)N3CCN(c4cccc(C)c4C)CC3)CC2)cc2sccc21	?	-12%	?	22µM*	/	/
COc1ccc(C2C(C(C)=O)=C(O)C(=O)N2CCN(C)C)cc1OC (stereo unspecified)	/	/	50µM*	-11%	13%	2%
CCOc1cc(S(=O)(=O)NCCc2c(C)[nH]c3ccc(C)cc23)ccc1F	50µM*	-5%	-46%[59 µM]	35µM*	/	/
COc1ccc2c(c1)c(C(=O)N/N=C/c1ccc(O)c(O)c1)c(C)n2C	-26%	-6%	50µM*	?	-30%	-4%
Cn1cc(-c2cc3n(n2)CCC(=O)N3CCCC(=O)NCc2ccc(F)cc2)c2ccccc21	1%	21%[57 µM]	-5%[59 µM]	1%	/	/
O=C(CN1CCN(Cc2ccccc2)CC1)N/N=C\C=C/c1ccco1	-12%	18%	?	2%	-13%	-2%
CCOCCCNC(=S)N(CCN(CC)CC)Cc1cc2cc3c(cc2[nH]c1=O)OCCO3	-19%	2%	9%[59 µM]	3%	8%	-6%
COc1ccc(N2CCN(S(=O)(=O)c3cc(-c4cc(C)no4)ccc3C(C)C)CC2)cc1	-5%	29%	22µM*	10µM*	-7%	/
CC12CCC3c4cc(CN5CCOCC5)c(O)cc4CCC3C1CCC2=O (stereo unspecified)	-19%	-8%	/	/	/	/
O=C1CCc2cc(NS(=O)(=O)c3ccc([N+](=O)[O-])cc3)cc3c2N1CCC3	-12%	15%	35µM*	-31%	/	-11%
CCc1sc(C(=O)Nc2nccs2)cc1C	-8%	23%	-7%	2%	7%	/
NS(=O)(=O)c1ccc(N2C(=O)C(=O)/C(=C(/O)c3ccccc3)C2c2ccc(Cl)cc2)cc1 (stereo unspecified)	-9%	15%	50µM*	7%	10%	-23%

Source: PubChem BioAssay
